Hits are enriched below; roughly 2.7% of the tested compounds scored in any of these assays.
Nrf2 ARE act: activators of Nrf2 (ARE) signaling; Potency, µM (top dose mostly 46.1 µM), most hits filed as activators; 0.31% of 410,000 active; AREc32 ARE-luciferase reporter (MCF7-derived line), luminescence, 24 h; also: nearly all actives have a fitted effect of over 65% in size
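ARE activation measured as luciferase luminescence (Steady-Glo, 30 min RT) in AREc32_Fluc cells after 24 hr compound exposure at 37 deg C, 5% CO2; cells seeded overnight at 1000/well in OPTI-MEM, 5% FBS.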
12-LOX inh: blocks human arachidonate 12S-lipoxygenase | P18054 | Potency, µM (top dose mostly 108 µM), hits mostly inhibitors | purified 12hLO, xylenol orange hydroperoxide absorbance | 1.1% of 580,000 active | AID 1671190
Target sequence (P18054 whole entry, looked up): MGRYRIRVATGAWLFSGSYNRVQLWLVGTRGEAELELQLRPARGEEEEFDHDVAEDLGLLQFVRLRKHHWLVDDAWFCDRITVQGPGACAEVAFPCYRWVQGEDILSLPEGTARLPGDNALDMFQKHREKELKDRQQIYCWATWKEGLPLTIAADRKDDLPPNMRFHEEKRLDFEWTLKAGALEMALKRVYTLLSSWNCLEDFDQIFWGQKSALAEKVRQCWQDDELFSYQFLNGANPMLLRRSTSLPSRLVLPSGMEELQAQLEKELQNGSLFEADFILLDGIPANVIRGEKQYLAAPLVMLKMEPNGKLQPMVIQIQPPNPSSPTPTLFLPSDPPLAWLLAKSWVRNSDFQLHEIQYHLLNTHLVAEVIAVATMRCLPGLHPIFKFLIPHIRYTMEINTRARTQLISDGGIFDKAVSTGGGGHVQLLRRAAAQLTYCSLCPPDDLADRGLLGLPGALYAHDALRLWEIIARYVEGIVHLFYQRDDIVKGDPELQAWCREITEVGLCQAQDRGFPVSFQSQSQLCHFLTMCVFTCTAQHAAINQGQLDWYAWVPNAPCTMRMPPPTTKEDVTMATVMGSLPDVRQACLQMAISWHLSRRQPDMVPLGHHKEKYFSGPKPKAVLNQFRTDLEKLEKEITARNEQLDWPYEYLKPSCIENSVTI
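Purified human 12hLO at 150 nM in 25 mM Hepes, 0.01% Triton X-100, pH 7.0, preincubated 15 min at room temperature with compound. Reaction started with 40 uM arachidonic acid, 30 min at room temperature. Hydroperoxide measured by Fe-xylenol orange, 573/405 nm absorbance ratio.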
A549 tox: counter-screen for Nrf2 inhibitors: cytotoxicity in A549 cells; 0.16% of 390,000 active; A549 ARE-Fluc cells, CellTiter-Fluor viability, 18-24 h; Potency, µM (top dose mostly 46 µM), actives largely listed as inhibitors; AID 504648
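Cytotoxicity counterscreen: CellTiter-Fluor fluorescence was measured in A549 ARE_Fluc cells after 18-24 h of compound exposure in a concentration series. The subsequent BugLite luminescent read reports ARE-luciferase activity.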
mIDH1 inhibitor: inhibitors of human mutant IDH1 R132H. IDH1-R132H enzyme, NADPH consumption, diaphorase/resazurin fluorescence. Potency, µM (top dose mostly 76.6 µM), usual class: inhibitors. 0.093% of 390,000 active. AID 602179; also: nearly all actives have a fitted effect of over 65% in size
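IDH1-R132H (0.5 ug/mL dispensed) in pH 7.5 Tris buffer was preincubated 30 min with compound, then given a substrate mix of 0.016 mM NADPH and 2 mM alpha-KG for 80 min at room temperature; remaining NADPH was read by diaphorase/resazurin fluorescence.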
LDHA inh: LDHA (human) enzyme inhibition | P00338 | AID 1347041 | activity change, % (values are at about 110 or 230 µM) | 0.15% of 480,000 active | purified LDHA, NADH/diaphorase-resazurin fluorescence; stronger effect = lower value; in the data active = activity change below about -30%; inconclusive = mostly about -25% to -30%
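Remaining NADH was detected by diaphorase (0.133 mg/mL) converting 37 µM resazurin to fluorescent resorufin, read at 0 and 20 minutes. The preceding 5-minute room-temperature reaction used 2 nM LDHA, 0.2 mM sodium pyruvate and 0.06 mM NADH at pH 7.4.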
Nrf2 block: Nrf2 pathway inhibition. A549 ARE-Fluc reporter, luciferase luminescence, 18-24 h. Potency, µM (highest dose often 46 µM), most hits filed as inhibitors. 2.1% of 360,000 active; also: nearly all actives have a fitted effect of over 60% in size
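A549 ARE_Fluc cells, 5000/well, 5% FBS OPTI-MEM; compounds in dose-response, 18-24 h at 37 °C/5% CO2; CellTiter-Fluor viability read (Ex 405/Em 525), then BugLite luciferase luminescence = Nrf2 activity.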
Large screens that a line does not name were inactive. Unless noted, calls follow the shape of the dose curve; as a rule, active = well fitted curve in the direction sought with a large enough effect; inconclusive = small, poorly fitted or top-dose-only effect, or another doubt; inactive = no such curve, though single readings can be large; an effect the other way counts as inactive or inconclusive.

Cc1[nH]n(-c2nc3ccccc3[nH]2)c(=O)c1CCC(C)C	12-LOX inh inconclusive (no result: Nrf2 ARE act, A549 tox, mIDH1 inhibitor, Nrf2 block)
CCS(=O)(=O)c1ncc(Cl)c(C(=O)N(Cc2ccccc2)Cc2ccco2)n1	Nrf2 ARE act inconclusive, A549 tox 16.4µM, Nrf2 block 23.1µM
CCN(C(=O)CSc1cc(-c2ccccc2)c2ccc(OC)cc2n1)C1CCS(=O)(=O)C1 (stereo not drawn)	A549 tox inconclusive, Nrf2 block 23µM
Cc1ccccc1C(=O)Oc1cc(N)n(S(=O)(=O)c2ccccc2)n1	Nrf2 block 7.3µM
CCOc1ccc(NC(=O)c2cc3n(n2)CC(c2ccc(Cl)cc2)OC3)cc1 (stereo not drawn)	none (no result: Nrf2 ARE act, A549 tox, mIDH1 inhibitor, LDHA inh, Nrf2 block)
CCS(=O)(=O)c1ncc(N(Cc2ccccc2)Cc2ccco2)c(C(=O)Nc2cccc(Cl)c2C)n1	none
CCOC(=O)N1CCN(C(=O)c2cc(COc3ccc4ncccc4c3)on2)CC1	Nrf2 block 18.4µM
CCCSc1ccccc1C(=O)Nc1cccc(C)c1C	12-LOX inh 25µM (no result: Nrf2 ARE act, A549 tox, mIDH1 inhibitor, Nrf2 block)
CC(C)Oc1ccc(CNC(=O)c2ccc3nc(SCc4ccc(F)cc4)n(C)c3c2)cc1	none
Cn1c(=O)c([N+](=O)[O-])c(N2CCSCC2)c2ccccc21	none
Cc1oc2c(cc(NS(=O)(=O)c3ccc(Cl)cc3)c3ccccc32)c1C(=O)O	12-LOX inh 40µM
CCOc1ccc(NC(=O)c2nnn3c2COC(c2ccc(Cl)cc2)C3)cc1 (stereo not drawn)	12-LOX inh 44.7µM (no result: Nrf2 ARE act, A549 tox, mIDH1 inhibitor, LDHA inh, Nrf2 block)
COc1cccc(C2C(C(=O)c3ccc(C)o3)=C(O)C(=O)N2c2cc(C)on2)c1 (stereo not drawn)	12-LOX inh 50µM
O=C1CCC/C(=N/NC(=O)c2ccc(Cl)cc2)C1	12-LOX inh inconclusive (no result: Nrf2 ARE act, A549 tox, mIDH1 inhibitor, Nrf2 block)
COc1ccc2c(c1OC)C(=O)N(c1cccc(/C=C/C(=O)O)c1)C2	12-LOX inh inconclusive, Nrf2 block 16µM
C#CCOCCOCCOCCNc1nc(N2CCN(C(=O)[C@H](CC(N)=O)n3cc(C(N)[C@H](C)CC)nn3)CC2)nc(N2CCN(C(=O)[C@H](CC(N)=O)n3cc(C(N)[C@@H](C)CC)nn3)CC2)n1 (stereo partly drawn)	12-LOX inh 0.63µM
O=C(c1ccccc1)N1CCC(c2nn(-c3ccc(Cl)cc3)c(=O)[nH]2)CC1	12-LOX inh 35µM (no result: Nrf2 ARE act, A549 tox, mIDH1 inhibitor, LDHA inh, Nrf2 block)
CC1CCN(S(=O)(=O)c2ccc(NC(=S)NC(=O)c3ccc(Cl)cc3)cc2)CC1	12-LOX inh 14.1µM
O=c1cc(CSc2ccc(Cl)cc2)[nH]c2[nH]n(-c3ccccc3)c(=O)c12	12-LOX inh 40µM
CCOc1ccc(S(=O)(=O)Nc2ccc(C(=O)N3CCCC3)cc2)cc1	none
CCCNC(=O)c1ccc(-c2nc(CS(=O)(=O)c3ccccc3)c(C)o2)cc1	none (no result: Nrf2 ARE act, A549 tox, mIDH1 inhibitor, Nrf2 block)
Cc1ccc(NC(=S)NCC2(N(C)C)CCCCC2)cc1Cl	12-LOX inh inconclusive (no result: Nrf2 ARE act, A549 tox, mIDH1 inhibitor, Nrf2 block)
CN1CCN(CCOc2cccc(Cl)c2)CC1	12-LOX inh inconclusive
CCCCN(Cc1ccccc1)c1ccc(NS(=O)(=O)c2ccc3c(c2)CCCC3)cc1C(=O)O	12-LOX inh inconclusive (no result: Nrf2 ARE act, A549 tox, mIDH1 inhibitor, Nrf2 block)
O=C(NC1CCCCC1)c1[nH]c2ccccc2c1Cl	none (no result: Nrf2 ARE act, A549 tox, mIDH1 inhibitor, Nrf2 block)
Cn1c(=O)c2c(nc(CN3CCN(c4ccccc4F)CC3)n2Cc2ccccc2)n(C)c1=O	none (no result: Nrf2 ARE act, A549 tox, mIDH1 inhibitor, Nrf2 block)
COc1ccccc1Cc1c(-c2ccco2)nc2ccc(Cl)cn12	Nrf2 ARE act inconclusive, 12-LOX inh inconclusive (no result: A549 tox, mIDH1 inhibitor, Nrf2 block)
CCN(CC)S(=O)(=O)c1ccc2oc(C(=O)NCc3ccc(C)cc3)c(C)c2c1	Nrf2 block 16.4µM
CCOC(=O)c1sc(N2C(=O)C(O)=C(C(=O)c3ccco3)C2c2ccc([N+](=O)[O-])cc2)nc1C (stereo not drawn)	12-LOX inh 28.2µM
COc1ccc(C)cc1S(=O)(=O)N1CCN(c2cc(N3CCCCC3)nc(C)n2)CC1	none (no result: Nrf2 ARE act, A549 tox, mIDH1 inhibitor, Nrf2 block)
Cn1c(=O)c2ccccc2n(CC(=O)Nc2ccc(Cl)cc2F)c1=O	12-LOX inh inconclusive (no result: Nrf2 ARE act, A549 tox, mIDH1 inhibitor, Nrf2 block)
Cn1nc(-c2ccc(OCC(=O)Nc3cccc(C(F)(F)F)c3)cc2)c2ccccc2c1=O	A549 tox inconclusive, Nrf2 block 25.9µM
CCCCCCCCC1CCC(=O)O1 (stereo not drawn)	none (no result: Nrf2 ARE act, A549 tox, mIDH1 inhibitor, LDHA inh, Nrf2 block)
CCN1CCN(C(=O)c2cc3c(s2)-c2ccccc2S(=O)(=O)C3)CC1	none
COc1ccc(OCC(=O)Nc2ccc3c(C)cc(=O)oc3c2)cc1	12-LOX inh inconclusive (no result: Nrf2 ARE act, A549 tox, mIDH1 inhibitor, Nrf2 block)
CCCn1c(SCC(=O)Nc2nncs2)nnc1C1CC1	12-LOX inh inconclusive (no result: Nrf2 ARE act, A549 tox, mIDH1 inhibitor, Nrf2 block)
COc1ccc(C2=[N+]([O-])C(C)(c3ccccc3)N(O)C2C)cc1 (stereo not drawn)	none (no result: Nrf2 ARE act, A549 tox, mIDH1 inhibitor, Nrf2 block)
CC(C(=O)Nc1sc2c(c1C#N)CCCCC2)n1cnc2c1c(=O)n(C)c(=O)n2C (stereo not drawn)	none (no result: Nrf2 ARE act, A549 tox, mIDH1 inhibitor, Nrf2 block)
